697 NFkB inh: inhibitors of the PMA/ionomycin-induced NF-kB reporter in 697 B cells; inhibition, % at 4 µM; hit rate 0.33% among 330,000; 697 B-cell NF-kB luciferase reporter, 16 h; in the data active means inhibition above about 35%
esBAF inh: SWI/SNF esBAF complex inhibition. AID 602393. mouse ES cells, Bmi1-luciferase knock-in reporter, 24 h; 100% = twice the neutral-well signal. reporter increase, % at 12.5 µM. hit rate 2% among 350,000; in the data active means activation above about 40%;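 further: 0% = median of the plate's neutral control wells and 100% = double that signal; a rise in the Bmi1 reporter signal indicates esBAF inhibition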
Gli-Sufu antag: blocks Gli-Sufu signaling in a luciferase reporter. hit rate 0.74% among 340,000. inhibition, % at 5 µM. Sufu-KO-LIGHT fibroblasts, Gli luciferase reporter luminescence;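 active means inhibition above about 55%, limit read from the data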;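 further: 0% = DMSO-treated cells and 100% = wells with medium but no cells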
SMARCA2 act: increases SMARCA2 function in MMTV reporter cells; activation, % at 9.1 µM; hit rate 1% among 370,000; AID 652017; MG213 cells, MMTV-luciferase reporter, dexamethasone, overnight; in the data active means activation above about 7.8%;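 further: 0% = vehicle wells and 100% = reference activator wells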
Jurkat NFkB inh: lowers PMA/ionomycin-induced NF-kB signal in Jurkat cells | PMA/ionomycin-induced NF-kB luciferase reporter, luminescence | inhibition, % at 4 µM | hit rate 0.53% among 330,000 | AID 435003; in the data active means inhibition above about 50%
SMARCA2 conf: confirmation of SMARCA2 (BRM) function activators | shares compounds with SMARCA2 act | MG213 cells, MMTV-luciferase with dexamethasone, luminescence, overnight; MG213 cells expressing E1A, Rb sequestered; DMSO wells 0%, reference activator 100% | activation, % at 9.1 µM | hit rate 30% among 3,500 | AID 652260;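 active means activation above its plate's cutoff, the mean activation of tested wells plus 3 SD, cut at about 7.9% in these data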
GAL4-VP16 Luc: counter-screen for SMARCA2 activators: GAL4-VP16 luciferase reporter activation | activation, % at 9.1 µM | shares compounds with SMARCA2 act | HEK293 GAL4-VP16 pG5luc reporter, luciferase luminescence; scaled: DMSO wells 0%, SAHA wells 100% | hit rate 41% among 3,500 | AID 686939;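 active means activation above the solvent-only control well mean plus 3 SD, averaged across control plates, cut at about 5.2% in these data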
Active calls of the source: *. This is a sample that favours compounds with a hit; in the whole collection about 3.3% have one here.

For CCCCCn1c(CN(C)Cc2ccccc2)nc2c1c(=O)n(C)c(=O)n2C the results were esBAF inh -23.6, Gli-Sufu antag 18.7 and SMARCA2 act -2.3.
CCCc1cnc(N2CCN(C(=S)NC)CC2)nc1 was read as 697 NFkB inh -71.9, esBAF inh 37.2, Gli-Sufu antag -27.6, SMARCA2 act 8.4*, Jurkat NFkB inh -60.1, SMARCA2 conf 7.0 and GAL4-VP16 Luc 7.7*.
For Cc1nc2ccccc2c2oc(C(=O)NC3CC3)cc12 the results were 697 NFkB inh 6.3, esBAF inh 2.6, Gli-Sufu antag -10.5, SMARCA2 act 1.5 and Jurkat NFkB inh 3.8.
Nc1nc(N)c2sc3nc4c(cc3c2n1)CCC4 was read as 697 NFkB inh -36.3, esBAF inh 48.3*, Gli-Sufu antag -45.1, SMARCA2 act 8.1*, Jurkat NFkB inh -55.0, SMARCA2 conf 11.1* and GAL4-VP16 Luc 5.1*.
`Cc1ccc(NC(=O)c2cc(C)no2)cc1` gave 697 NFkB inh -0.2, esBAF inh 31.3, Gli-Sufu antag -6.7, SMARCA2 act 4.4 and Jurkat NFkB inh -18.0.
CCN(CC)S(=O)(=O)c1cccc(C(=O)N/N=C/c2cc(OC)c(O)c(OC)c2)c1 was read as 697 NFkB inh 10.0, Gli-Sufu antag 6.0, SMARCA2 act 2.6 and Jurkat NFkB inh 12.7.
For O=C(C[C@H]1CC[C@H]2[C@@H](COC[C@@H](O)CN2Cc2ccccc2)O1)N1CCOCC1 the results were esBAF inh 2.5.
COc1ccc(N(CCCN2C(=O)c3cccc4cccc(c34)C2=O)C(=O)c2ccncc2)cc1 was read as 697 NFkB inh -9.9, Gli-Sufu antag -3.5, SMARCA2 act 8.0*, Jurkat NFkB inh -18.9, SMARCA2 conf 2.5 and GAL4-VP16 Luc 2.6.
For O=C(CSc1nc2ccccc2s1)N/N=C/c1ccco1 the results were 697 NFkB inh -28.8, Gli-Sufu antag 1.9, SMARCA2 act 8.8*, Jurkat NFkB inh 25.3, SMARCA2 conf 8.9* and GAL4-VP16 Luc 0.2.
`COc1ccc(O)c(/C=N/Nc2nc3ccccc3[nH]2)c1` gave 697 NFkB inh 9.6, Gli-Sufu antag 6.2, SMARCA2 act -5.7 and Jurkat NFkB inh -24.9.
`COc1ccc2c(c1OC)C(=O)N1c3ccccc3COC21` (configuration not stated) gave 697 NFkB inh -91.3, esBAF inh 34.0, Gli-Sufu antag 7.3, SMARCA2 act 8.2*, Jurkat NFkB inh -110.2, SMARCA2 conf 8.9* and GAL4-VP16 Luc 9.3*.
`O=C(C[C@@H]1CC[C@H]2[C@@H](COC[C@@H](O)CN2C(=O)Nc2cccc(Cl)c2)O1)NCC1CCCCC1` gave esBAF inh 0.6.
O=C(Nc1ccccc1C(=O)NCCc1ccccc1)c1ccco1 was read as 697 NFkB inh -9.9, Gli-Sufu antag -28.4, SMARCA2 act 9.1*, Jurkat NFkB inh -26.0, SMARCA2 conf 10.7* and GAL4-VP16 Luc 7.4*.
`CC(C)c1nnc(NC(=O)c2ccc3c(c2)OCO3)s1` gave 697 NFkB inh -195.0, Gli-Sufu antag -60.6, SMARCA2 act 7.1 and Jurkat NFkB inh -51.5.
CNC(=O)/C(C#N)=C1\SC(Cc2ccc(F)cc2)C(=O)N1c1ccccc1C (configuration not stated) was read as 697 NFkB inh -41.5, esBAF inh 0.0, Gli-Sufu antag -2.2, SMARCA2 act -3.4 and Jurkat NFkB inh -24.1.
CCC1([N+](=O)[O-])COC(C=Cc2ccccc2)OC1 (configuration not stated) was read as esBAF inh 54.0*, Gli-Sufu antag -10.2, SMARCA2 act 9.7*, SMARCA2 conf 5.4 and GAL4-VP16 Luc 3.5.
Screening O=C(COc1cccnc1[N+](=O)[O-])Nc1cccc(Br)c1 returned 697 NFkB inh -21.2, esBAF inh 63.5*, Gli-Sufu antag -33.7, SMARCA2 act 10.7*, Jurkat NFkB inh -10.2, SMARCA2 conf 6.6 and GAL4-VP16 Luc 4.6.
For CCCNC(=O)C[C@H]1C[C@@H]2c3cc(NS(=O)(=O)c4ccc(F)cc4)ccc3O[C@@H]2[C@@H](CO)O1 the results were esBAF inh 3.5.
